From ChEMBL document CHEMBL4808148, “HDAC6 screening dataset using tau-based substrate in an enzymatic assay yields selective inhibitors and activators” (2021)
Among all 5,600 compounds or so, about 390 (7%) showed an effect of 50% or more. Only a selection was taken, and strong results are over-represented in it overall. Non-standard residues stand in square brackets, D forms with d. Residues, ends and D or L forms follow the SMILES beside them. *: point of attachment. dPhe(4-NHCONH2) = NC(=O)Nc1ccc(C[C@@H](N)C(=O)O)cc1; Dihydroorotyl(S) = O=C1C[C@@H](C(=O)*)NC(=O)N1; dPhe(4-Cl) = N[C@H](Cc1ccc(Cl)cc1)C(=O)O; Phe(4-NH2) = Nc1ccc(C[C@H](N)C(=O)O)cc1; d2Nal = N[C@H](Cc1ccc2ccccc2c1)C(=O)O; Lys(iPr) = CC(C)NCCCC[C@H](N)C(=O)O; d3Pal = N[C@H](Cc1cccnc1)C(=O)O

Molecular target: T1, Protein deacetylase HDAC6 (Homo sapiens) (UniProt Q9UBN7)
T1 sequence (whole entry): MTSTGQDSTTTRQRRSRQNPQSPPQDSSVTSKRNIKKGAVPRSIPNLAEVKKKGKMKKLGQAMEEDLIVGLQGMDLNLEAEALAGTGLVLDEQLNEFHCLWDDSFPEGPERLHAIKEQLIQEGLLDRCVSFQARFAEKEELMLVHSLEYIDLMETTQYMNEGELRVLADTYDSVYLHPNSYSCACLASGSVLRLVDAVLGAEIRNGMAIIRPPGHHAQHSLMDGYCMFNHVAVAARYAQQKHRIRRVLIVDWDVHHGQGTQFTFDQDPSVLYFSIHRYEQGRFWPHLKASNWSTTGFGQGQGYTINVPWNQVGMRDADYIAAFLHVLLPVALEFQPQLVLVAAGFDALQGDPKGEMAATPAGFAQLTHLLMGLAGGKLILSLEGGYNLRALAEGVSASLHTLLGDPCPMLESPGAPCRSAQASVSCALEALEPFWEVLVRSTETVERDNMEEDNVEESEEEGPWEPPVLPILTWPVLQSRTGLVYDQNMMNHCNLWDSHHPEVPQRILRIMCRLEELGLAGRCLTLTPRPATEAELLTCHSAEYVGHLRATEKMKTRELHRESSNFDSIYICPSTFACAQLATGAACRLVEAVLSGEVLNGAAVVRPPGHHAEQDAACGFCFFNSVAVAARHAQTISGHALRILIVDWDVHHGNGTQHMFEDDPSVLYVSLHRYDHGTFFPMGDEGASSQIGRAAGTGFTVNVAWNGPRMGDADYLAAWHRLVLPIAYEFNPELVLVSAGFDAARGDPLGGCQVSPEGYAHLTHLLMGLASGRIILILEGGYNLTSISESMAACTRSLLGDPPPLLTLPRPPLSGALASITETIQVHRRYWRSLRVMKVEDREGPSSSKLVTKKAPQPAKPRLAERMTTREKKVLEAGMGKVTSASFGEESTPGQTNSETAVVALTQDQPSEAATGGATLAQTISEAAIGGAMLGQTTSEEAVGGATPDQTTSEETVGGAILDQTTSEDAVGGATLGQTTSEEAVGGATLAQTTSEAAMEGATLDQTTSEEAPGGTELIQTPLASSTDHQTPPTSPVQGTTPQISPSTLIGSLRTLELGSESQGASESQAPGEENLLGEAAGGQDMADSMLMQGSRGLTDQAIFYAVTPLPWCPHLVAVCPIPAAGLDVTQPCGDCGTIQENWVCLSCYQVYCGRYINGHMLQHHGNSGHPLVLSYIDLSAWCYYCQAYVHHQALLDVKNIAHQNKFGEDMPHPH
Conditions: at 10 µM

Compound | inhibition [%]
COc1nccc(-c2c(-c3ccc(F)cc3)ncn2[C@H]2CC[C@H](O)CC2)n1 | -0.9
COc1cc(/C=C/C(=O)CC(=O)/C=C/c2ccc(O)c(OC)c2)ccc1O | 38.8
N=C(N)NC(=N)N1CCOCC1 | -0.5
C#Cc1c[nH]c(=O)[nH]c1=O | -6.92
CCc1cncnc1N1CCN(Cc2nc3cc(C(F)(F)F)ccc3[nH]2)CC1 | 2.81
CCO/N=C(/C(=O)NC1C(=O)N2C(C(=O)O)=C(Sc3nc(-c4cc[n+](C)cc4)cs3)CS[C@H]12)c1nsc(NP(=O)(O)O)n1 (some centres not stated) | 20.6
CC(C)C[C@H](NC(=O)[C@@H](Cc1c[nH]c2ccccc12)NC(=O)[C@H](Cc1ccc(O)cc1)NC(=O)[C@H](CO)NC(=O)[C@H](Cc1c[nH]c2ccccc12)NC(=O)[C@H](Cc1c[nH]cn1)NC(=O)[C@@H]1CCC(=O)N1)C(=O)N[C@@H](CCCNC(=N)N)C(=O)N1CCC[C@H]1C(=O)NCC(N)=O | -2.71
Cc1ccc2c(c1CCC(=O)O)CC[C@@H](NS(=O)(=O)c1ccc(Cl)cc1)C2 | -3.38
Cc1cc(C)cc(NC(=O)Nc2ccc(OS(N)(=O)=O)cc2)c1 | 44.5
COC(=O)c1ccccc1COc1ccccc1[N+](=O)[O-] | 35.8
CCc1c(-c2ccccc2)c(-c2ccccc2)nn1-c1ccccc1-c1cccc(OCC(=O)O)c1 | 10.2
Cc1nc2n(c(=O)c1CCN1CCC(c3noc4cc(F)ccc34)CC1)CCCC2O (configuration not stated) | -9.07
O=C1NC(c2cccc([N+](=O)[O-])c2)=CCN1c1ccccc1O | 31.3
CC(C)(C)C(O)/C=C/c1ccc2c(c1)OCO2 (configuration not stated) | 15.9
CN(C)c1ccc2c(c1)Sc1cc(N(C)C)ccc1N2 | 66.8
CN(C)Cc1c(C(=O)NCCOc2ccc(C(=O)NO)cc2)oc2ccccc12 | 102
Nc1nc2c(ccc3ccccc32)s1 | 67.3
O=C(Nc1ccncc1)c1cc([N+](=O)[O-])ccc1Cl | 8.83
COC(=O)N[C@H](C(=O)N1CCC[C@H]1C(=O)Nc1ccc([C@@H]2CC[C@@H](c3ccc(NC(=O)[C@@H]4CCCN4C(=O)[C@@H](NC(=O)OC)C(C)C)cc3)N2c2ccc(C(C)(C)C)cc2)cc1)C(C)C | 18.8
Cc1cnc(-c2ccccc2C(C)C)nc1NCc1ccc(-n2ccnn2)cc1 | 23.1
Cc1nc(-c2ccc(OCC(C)C)c(C#N)c2)sc1C(=O)O | 94.2
CC(C)[C@H](C(=O)Nc1ccc(C(=O)NO)cc1)c1ccccc1 | 101
COc1cc2nc(N3CCN(C(=O)C4COc5ccccc5O4)CC3)nc(N)c2cc1OC (configuration not stated) | 6.59
O=C(NO)c1ccc(O)c(O)c1 | 87.6
COc1ccc(-c2coc3cc(O)ccc3c2=O)cc1 | 99.6

Compound | inhibition [%]
CC1OC1P(=O)(O)O (configuration not stated) | -9.26
O=c1sn(-c2cccc3ccccc23)c(=O)n1Cc1ccccc1 | 83.4
COc1ccc(O)cc1 | 19.4
CC[C@@]1(O)C(=O)OCc2c1cc1n(c2=O)Cc2cc3c([N+](=O)[O-])cccc3nc2-1 | 11.9
Cn1cc(/C=C2/C(=O)Nc3cccnc32)c2ccccc21 | 99.5
O=c1ccc2cc3ccoc3cc2o1 | 17.5
C=C1/C(=C\C=C2/CCC[C@]3(C)[C@@H]([C@H](C)CCCC(C)C)CC[C@@H]23)C[C@@H](O)C[C@@H]1O | -2.44
Cc1cc(-c2nncc3c(C(C)(C)C)c(OCc4ncnn4C)nn23)no1 | -0.39
Cc1c(CC(C)(C)C(=O)O)n(Cc2ccc(Cl)cc2)c2ccc(F)cc12 | 3.54
Cc1cc(C)c2c(N)c(C(=O)NCc3ccc(Cl)cc3)sc2n1 | 16.5
COc1cc(N)c(Cl)cc1C(=O)OCCN1CCCCC1 | 6.86
CCCC1C(=O)N2C(N(C)C)=Nc3ccc(C)cc3N2C1=O (configuration not stated) | 67.9
COc1cc2ncnc(Nc3cccc(Br)c3)c2cc1OC | 16.9
Oc1ccc(Nc2nc(-c3ccc(Cl)cc3)cs2)cc1 | 20.2
Nc1nnc(Sc2ncc([N+](=O)[O-])s2)s1 | 34.9
CCOC1O[C@H]([C@@H](COCc2ccccc2)OCc2ccccc2)[C@H](OCc2ccccc2)[C@H]1O (some centres not stated) | 29.1
CC(C)N1CCN(c2ccc(C(=O)c3c(-c4ccc(O)cc4)sc4cc(O)ccc34)cc2)CC1 | 15
Nc1cc(F)ccc1NC(=O)/C=C/c1cnn(C/C=C/c2ccccc2)c1 | 12.4
CCCCOC(=O)c1ccc(N)cc1 | 44.5
CCCCCCCCCCCCCCCCCCCCCC(=O)O | -9.27
CNNCc1ccc(C(=O)NC(C)C)cc1 | 4.33
CCC(C)(C)c1ccc(CC(C)CN2C[C@@H](C)O[C@@H](C)C2)cc1 (some centres not stated) | -1.12
O=C1NCCN1CCN1CCC(c2cn(-c3ccc(F)cc3)c3ccc(Cl)cc23)CC1 | 3.95
CC(C)C[C@H](N)C(=O)O | 5.48
CSc1ccc2c(c1)C(N1CCN(C)CC1)Cc1ccccc1S2 (configuration not stated) | 62.7

Compound | inhibition [%]
Cc1coc2c1C(=O)C(=O)c1c-2ccc2c1CCCC2(C)C | 42
Oc1cccc(O)c1 | 1.38
N#C/C(=C\c1ccc(O)c(O)c1)C(=O)Nc1ccccc1 | 89
O=C(O)Cc1sc(-c2ccccc2)nc1-c1ccc(Cl)cc1 | -4.01
CC(C)CN(C[C@@H](O)[C@H](Cc1ccccc1)NC(=O)O[C@H]1CCOC1)S(=O)(=O)c1ccc(N)cc1 | 1.38
C[C@@H](c1nc(-c2ccc(C#N)cc2)cs1)[C@](O)(Cn1cncn1)c1cc(F)ccc1F | 13.7
CC(C)c1ccc2c(c1)CC[C@H]1[C@](C)(CN)CCC[C@]21C | 10.1
O=c1c(-c2ccc(O)cc2)coc2cc(O)ccc12 | 101
Nc1nccc(-c2c(-c3ccc(F)cc3)ncn2C2CCCCC2)n1 | 10.1
O=c1cc(N2CCOCC2)oc2c(-c3ccccc3)cccc12 | 1.23
CCCCCCCCCCCCCC(=O)OC(C)C | 30.5
CO[C@@H]1COCC[C@@H]1N[C@@H]1CC[C@@](C(=O)N2CCc3ncc(C(F)(F)F)cc3C2)(C(C)C)C1 | 41.3
Nc1sc2c(c1C(=O)c1ccc(Cl)cc1)CCCC2 | 31.2
Cn1cc(-c2ccncc2)c(-c2ccc(OCc3ccc4ccccc4n3)cc2)n1 | 4.18
CC1=C(/C=C/C(=C/C=C/C(C)=C/C(=O)O)c2ccc(C)cc2)C(C)(C)CCC1 | 32.2
CCOC(=O)COc1ccc2c(=O)cc(-c3ccccc3)oc2c1 | 46.4
CN1CCN(c2ccc(Nc3ncc4cc(C#N)c(=O)n(C5CCCC5)c4n3)cc2)CC1 | -8.66
CC(=O)N[C@H](Cc1ccc2ccccc2c1)C(=O)N[C@H](Cc1ccc(Cl)cc1)C(=O)N[C@H](Cc1cccnc1)C(=O)N[C@@H](CO)C(=O)N[C@@H](Cc1ccc(NC(=O)[C@@H]2CC(=O)NC(=O)N2)cc1)C(=O)N[C@H](Cc1ccc(NC(N)=O)cc1)C(=O)N[C@@H](CC(C)C)C(=O)N[C@@H](CCCCNC(C)C)C(=O)N1CCC[C@H]1C(=O)N[C@H](C)C(N)=O (Ac-[d2Nal][dPhe(4-Cl)][d3Pal]S[Phe(4-NH2)](Dihydroorotyl(S))[dPhe(4-NHCONH2)]L[Lys(iPr)]P[dA]-NH2) | 33.2
CN(C)CCn1cc(S(=O)(=O)c2cccc(F)c2)c2cccnc21 | 14.3
O=C(Nc1c[nH]nc1-c1nc2ccc(CN3CCOCC3)cc2[nH]1)NC1CC1 | 32.3
CC#CCC(C)[C@H](O)/C=C/[C@@H]1[C@H]2C/C(=C/CCCC(=O)O)C[C@H]2C[C@H]1O (some centres not stated) | -9.51
C[C@H]1CN(C[C@H](Cc2ccccc2)C(=O)NCC(=O)O)CC[C@@]1(C)c1cccc(O)c1 | 72.7
C[N+]1(CCCCC[N+]2(C)CCCC2)CCCC1 | 1.14
COCCNC(=O)Cn1cnc([N+](=O)[O-])n1 | 6.28
Cc1c(Cn2c(C)nc3c(C(=O)O)cc(N4CCOCC4)cc32)cccc1C(F)(F)F | 13.4

Compound | inhibition [%]
CN(C)c1ccc(C(=C2C=CC(=[N+](C)C)C=C2)c2ccc(N(C)C)cc2)cc1 | 79.1
CC(C)(CCCCCCCCCCC(C)(C)CC(=O)O)CC(=O)O | -0.28
CC[C@H](CO)Nc1nc(NCc2ccc(-c3ccccn3)cc2)c2ncn(C(C)C)c2n1 | 22.9
N=C1NC(=O)/C(=C/c2ccc(O)cc2)S1 | 28.8
Cc1cc(=O)oc2c(C=O)c(O)ccc12 | -7.63
C=CC(C)(C)c1cc(/C=C/C(=O)c2ccc(O)cc2)c(OC)cc1O | 75.1
CN1CCCC(CN2c3ccccc3Sc3ccccc32)C1 (configuration not stated) | 48.4
CNC(=O)c1ccccc1Sc1ccc2c(/C=C/c3ccccn3)n[nH]c2c1 | 105
Clc1cccc(Cl)c1CSc1nnc(-c2cnccn2)s1 | 65.2
C#Cc1cnc2nc(O)n(C(CC)CC)c2n1 | -6.31
O=C(OCCOCCO)c1ccccc1Nc1cccc(C(F)(F)F)c1 | 46.4
c1ccc(Oc2cccnc2)cc1 | 10.2
N#CC(Cc1ccc(O)cc1)c1ccc(O)cc1 (configuration not stated) | 21.2
N[C@@H](Cc1cc(-c2ccc(Cl)cc2Cl)cc(CP(=O)(O)O)c1O)C(=O)O | 4.67
COc1cc(/C=C2\CCC/C(=C\c3ccc(O)c(OC)c3)C2=O)ccc1O | 35.9
CC(C)(C)c1ccc(/C=C/C(=O)Nc2ccc3c(c2)OCCO3)cc1 | -7.4
CCCCc1oc2ccc(NS(C)(=O)=O)cc2c1C(=O)c1ccc(OCCCN(CCCC)CCCC)cc1 | 18.6
Fc1ccc(-c2c3cccc(C(F)(F)F)c3nn2Cc2ccc(F)cc2Cl)cc1 | 2.87
COc1cc2c(cc1NS(=O)(=O)c1ccc(Br)cc1C)n(C)c(=O)n2C | 19.4
O=c1ncn2nc(Sc3ccc(F)cc3F)ccc2c1-c1c(Cl)cccc1Cl | 36.3
C[C@H]1[C@H](C)CC[C@]2(C(=O)O)CC[C@]3(C)C(=CC[C@@H]4[C@@]5(C)C[C@@H](O)[C@H](O)[C@@](C)(CO)[C@@H]5CC[C@]43C)[C@H]12 | -0.26
Cc1c[nH]c(=O)n(CCCN2CCN(c3ccccc3OCC(F)(F)F)CC2)c1=O | 19.2
